Experimental data: PubChem BioAssay AID1851 (National Center for Advancing Translational Sciences (NCATS), 2009)
The whole screen tested about 16,000 compounds, of which about 5,800 (36%) were called active. Roughly 23% stayed inconclusive and do not appear here. Some of the results follow. A number with no mark means an inactive call. Calls follow the shape of the dose curve; as a rule, active = well fitted curve in the direction sought with a large enough effect; inconclusive = small, poorly fitted or top-dose-only effect, or effect the other way; inactive = no such curve, though single readings can be large or run the other way.

molecular target: Cytochrome P450 2C19 (Homo sapiens) (UniProt P33261); assay: Cytochrome panel assay with activity outcomes; details: recombinant CYP, pro-luciferin dealkylation, luminescence, p450-cyp2c19; series mostly up to 57.1 µM; activity, negative = inhibition: at the top concentration
Sequence (P33261 whole entry, looked up): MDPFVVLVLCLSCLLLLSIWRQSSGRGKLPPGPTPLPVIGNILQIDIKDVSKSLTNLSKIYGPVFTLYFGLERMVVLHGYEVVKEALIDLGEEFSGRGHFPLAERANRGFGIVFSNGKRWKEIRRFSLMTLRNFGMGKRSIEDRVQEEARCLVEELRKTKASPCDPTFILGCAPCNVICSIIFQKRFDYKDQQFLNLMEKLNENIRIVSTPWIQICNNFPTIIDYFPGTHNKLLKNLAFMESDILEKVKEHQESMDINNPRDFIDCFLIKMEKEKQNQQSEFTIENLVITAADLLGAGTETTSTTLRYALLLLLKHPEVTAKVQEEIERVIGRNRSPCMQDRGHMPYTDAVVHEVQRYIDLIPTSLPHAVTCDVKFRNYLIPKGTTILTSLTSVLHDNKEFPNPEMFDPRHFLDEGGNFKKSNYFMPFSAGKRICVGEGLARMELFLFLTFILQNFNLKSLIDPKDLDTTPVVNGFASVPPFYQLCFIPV
% is scaled to controls: 0 for no effect and ±100 for the full control effect.

Row | SMILES | AC50 | activity, negative = inhibition
1 | Cc1c(C)n(C(=O)CN2CCC(C)CC2)c2ccccc12 | 3.55 µM (active) | –
2 | CC1=C/C(=C(/c2ccc(O)c(C)c2)c2ccccc2C(=O)O)C=CC1=O | 0.00316 µM (active) | –
3 | COc1cccc(C2=NOC(C(=O)NCc3ccccc3)C2)c1 (stereo unspecified) | 3.98 µM (active) | –
4 | Cn1c(=O)c(-c2cccs2)nc2cnc(Oc3ccccc3)nc21 | inactive | –
5 | CC(/C=N/n1c(-c2cccnc2)n[nH]c1=S)=C\c1ccccc1 | 2.82 µM (active) | –
6 | C[C@@H](C(=O)Cc1ccc2ccccc2c1)[C@@H]1C[C@@]1(C)[C@@H](NP(=O)(c1ccccc1)c1ccccc1)c1ccccc1 | – | -26.1%
7 | CCOc1ccc(NCc2nnc(SCc3ccccc3Cl)n2-c2ccccc2)cc1 | 2 µM (active) | –
8 | COC(=O)N1CCC2(CC1)CN(c1ccc(-c3ccccc3)cc1)C2 | – | -11.4%
9 | COc1ccc2nc3c(c([Si](C)(C)C(C)(C)C)c2c1)Cn1c-3cccc1=O | 2 µM (active) | –
10 | CCN(CC)C(=O)CSc1nnc(-c2ccncc2)n1N | inactive | –
11 | Cc1ccccc1/C=C1\OC(=O)c2ccccc21 | 7.94 µM (active) | –
12 | COCCNc1nc(-c2ccccc2C)nc2ccccc12 | – | -15.5%
13 | C/C(=N\NC(N)=S)c1ccc[nH]1 | – | 20.4% [at 11.4 µM]
14 | COc1ccc(NC(=O)N2CCCC3(CCN(C(=O)c4cccc(F)c4)CC3)C2)cc1 | – | -15.7%
15 | CCS(=O)(=O)c1ccc(C(=O)Nc2ccccc2)c(Cl)c1Cl | 11.2 µM (active) | –
16 | CC(C)NC(=O)N1CCC2(CC1)CCN(C(=O)c1cccn1C)CC2 | – | -18.1%
17 | O=C(NCc1n[nH]c(=S)n1-c1cccc(Cl)c1)c1ccc(S(=O)(=O)N2CCCC2)cc1 | – | -8.01%
18 | COc1ccc([N+](=O)[O-])cc1N(CC(O)CN(CC(C)C)CC(C)C)S(=O)(=O)c1ccccc1 (stereo unspecified) | 6.31 µM (active) | –
19 | Nc1ncnc2c1ncn2[C@H]1O[C@@H](C(=O)O)[C@@H](O)[C@H]1O | – | -9.53% [at 11.4 µM]
20 | CCOc1ccccc1NC(=O)C1Cc2ccccc2CN1S(C)(=O)=O (stereo unspecified) | 7.94 µM (active) | –
21 | CCCCOc1ccccc1N | 14.1 µM (active) | –

Row | SMILES | AC50 | activity, negative = inhibition
22 | Nc1nc2c(nc(Br)n2[C@@H]2O[C@H]3COP(=O)(O)O[C@@H]3[C@H]2O)c(=O)[nH]1 | – | 36.8%
23 | Cc1c(Br)c([N+](=O)[O-])nn1C(C)C(=O)Nc1nccs1 (stereo unspecified) | 10 µM (active) | –
24 | COc1ccc(C(=O)N2CCC3(CC2)CCN(C(c2ccccc2)c2ccccc2)CC3)cc1 | – | -41.3%
25 | Cc1cccc(CNc2ncncc2-c2cccc(C#N)c2)c1 | 3.98 µM (active) | –
26 | N#CC1=C(N)OC2=C(CC/C2=C\c2ccccc2)C1c1ccccc1 (stereo unspecified) | 1.58 µM (active) | –
27 | O=C(Nn1cc(C(=O)N2CCN(c3ccccc3F)CC2)c2ccccc2c1=O)c1cnccn1 | – | 5.4%
28 | Nc1[nH]n2c(=O)c3c(nc2c1N=Nc1ccccc1)CCCC3 | – | -28.5%
29 | CCn1c(SCc2ccc(Cl)cc2Cl)nc2nc3c(cc2c1=O)CCCC3 | 3.98 µM (active) | –
30 | COc1ccc(C(=O)COC(=O)c2ccc(NC(=O)c3ccccc3)cc2)cc1 | – | -6.93%
31 | CCC/C=C(\CCC)C(NS(=O)(=O)c1ccc(Cl)cc1)c1ccc(C(=O)OC)cc1 (stereo unspecified) | 1.58 µM (active) | –
32 | CSc1nc2nc3c(c(=O)n2[nH]1)CN(Cc1ccccc1)CC3 | – | -6.28%
33 | Cc1cc(=O)oc(C)c1C(=O)NCc1cccnc1 | – | 12.1%
34 | O=C(c1ccc(F)cc1)C1CCN(CCn2c(=S)[nH]c3ccccc3c2=O)CC1 | – | 9.05%
35 | CCN(CC)c1nc(Nc2ccccc2)nc(Oc2ccc(C(=O)OC)cc2)n1 | 7.94 µM (active) | –
36 | CC1CCCN(C/C=C/c2ccccc2[N+](=O)[O-])C1 (stereo unspecified) | 8.91 µM (active) | –
37 | COc1ccccc1C(=O)NN1C(=O)C2C3C=CC(O3)C2C1=O (stereo unspecified) | – | 9.47%
38 | Cc1cc(O)c(/C=N/Nc2cccc(Cl)c2)c(=O)o1 | 3.16 µM (active) | –
39 | COc1ncc2ncc(=O)n(CCC#N)c2n1 | – | 5.25%
40 | CC(C)NC(=O)N1CC[C@@]2(CCCN(C(=O)c3cccn3C)C2)C1 | – | 23%
41 | COc1cc(-c2ccc(=O)[nH]n2)ccc1OC(F)F | – | -35% [at 25.6 µM]
